The record followed here is PubChem BioAssay (EPA / NIEHS).

The nature of assay [1]: CCTE_Harrill_HTTr_CellCount_MCF7: CCTE's Cell Proliferation Assessment for the High-Throughput Transcriptomics (HTTr) Platform, Harrill Lab (AID 2284012; active = hit-call score of the fitted dose curve at least 0.9, where 1 is the maximum;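 also: cells exposed to compound for six hours; intended direction is loss of nuclei count meaning fewer cells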). An outline of the steps:
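MCF-7 cells were exposed for 6 h to an eight-point dilution series; Hoechst-labeled nuclei were counted by high content imaging. Curves were fitted bidirectionally against DMSO as negative control and baseline, with signal loss indicating reduced cell count.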

Assay [2] in a line: CCTE_Shafer_MEA_acute_burst_number: CCTE's Neural Acute Assay for Single-Electrode Bursts, Shafer Lab (AID 2284013). A digest of the protocol: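 Rat cortical cultures, DIV 13/15; 40 min baseline, then 40 min with compound 0.03-40 uM, 37 C. Spikes: 300-5000 Hz band-pass, threshold 8x rms noise. Readout = % change in single-electrode bursts vs baseline, loss-of-signal fit.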
Assay [3] can be described thus: CCTE_Shafer_MEA_acute_burst_duration_mean: CCTE's Neural Acute Assay for Mean Burst Duration, Shafer Lab (AID 2284014).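 Also: hits are decreases in mean burst duration relative to DMSO controls.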 A digest of the protocol:
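Primary rat cortical neurons on 16-electrode MEA wells, treated on DIV 13 or 15 with compound (0.03-40 uM; ≥3 wells each). 40-min baseline and 40-min exposure recordings at 37 C; percent change in mean burst duration per well versus DMSO.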

Assay [4] can be described thus: CCTE_Shafer_MEA_acute_per_burst_spike_number_mean: CCTE's Neural Acute Assay for Average Number of Spikes Per Burst, Shafer Lab (AID 2284015).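 Also: hits are decreases in mean spikes per burst versus baseline.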 A digest of the protocol: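 Percent change in mean spikes per single-electrode burst is compared between a 40 min baseline and a 40 min recording with compound (0.03-40 uM). Cultures were rat cortical neurons on MEA plates at DIV 13 or 15, recorded at 37 C, with DMSO as the negative control.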

The nature of assay [5]: CCTE_Shafer_MEA_acute_interburst_interval_mean: CCTE's Neural Acute Assay for Mean Interburst Interval, Shafer Lab (AID 2284016).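 Also: percent change of mean interburst interval versus each well's own pre-dose baseline; curves fitted for decrease in interburst interval relative to DMSO.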 An outline of the steps:
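Percent change in mean single-electrode interburst interval was calculated per well from 40 min recordings before and after compound (0.03-40 uM). Recordings were made at 37 C on rat cortical cultures at DIV 13 or 15, with spikes detected at 8x rms threshold.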

The nature of assay [6]: CCTE_Shafer_MEA_acute_burst_percentage_mean: CCTE's Neural Acute Assay for Percentage of Spikes in a Burst, Shafer Lab (AID 2284017).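 As to AC50: curve fitted for loss of signal so potency reflects decreased burst percentage.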 An outline of the steps: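 Well-level mean burst percentage from a 40-min recording after compound (0.03-40 uM) expressed as percent change from a 40-min baseline at 37C. Cultures: primary rat cortical neurons on MEA, dosed on DIV 13 or 15; fitted downward relative to DMSO.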

Assay [7] in a line: CCTE_Shafer_MEA_acute_burst_percentage_std: CCTE's Neural Acute Assay for Standard Deviation of Burst Percentage, Shafer Lab (AID 2284018).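 Also: fitted in the negative direction so actives lower burst percentage SD.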 A digest of the protocol: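 Primary rat cortical neurons on 16-electrode MEA wells were recorded 40 min at baseline (DIV 13 or 15), then 40 min after compound (0.03-40 uM), at 37 C. Well value is SD across electrodes of spikes-in-bursts/total spikes; endpoint is percent change, DMSO-referenced.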

Assay [8] in a line: CCTE_Shafer_MEA_acute_per_network_burst_spike_number_mean: CCTE's Neural Acute Assay for Average Number of Spikes in a Network Burst, Shafer Lab (AID 2284019).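 As to AC50: curve fitted for loss of signal so actives reduce spikes per network burst.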 A digest of the protocol:
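Primary rat cortical neurons on 16-electrode MEA wells, DIV 13 or 15, 37 C; 40-min baseline then 40-min recording with compound (0.03-40 uM). Spikes per network burst (total spikes/number of bursts) expressed as percent change from baseline, DMSO reference.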

A short description of assay [9]: CCTE_Shafer_MEA_acute_per_network_burst_spike_number_std: CCTE's Neural Acute Assay for Standard Deviation of Number of Spikes in a Network Burst, Shafer Lab (AID 2284020).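 Also: fitted for decrease in spike-number SD versus DMSO so actives lower it.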 An outline of the steps:
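Primary rat cortical neurons on 48-well MEAs (16 electrodes/well) recorded at DIV 13 or 15: 40-min baseline, then 40 min with compound (0.03-40 uM), 37 C. Value is percent change in SD of spikes per network burst, relative to DMSO.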

Where “and” joins values, the source holds several entries; their conditions need not be identical. Equal values may be shown once. Inconclusive results are not listed. A structure can be active in one record and inactive in another. Calls of active or inactive are those of the source. The calls were made as follows, unless noted: active = hit-call score of the fitted dose curve at least 0.9, where 1 is the maximum; inactive = score below 0.9.

Broadly, the AC50 is the concentration giving half of the maximal activity seen. `CC#C[C@]1(O)CC[C@H]2[C@@H]3CCC4=CC(=O)CCC4=C3[C@@H](c3ccc(N(C)C)cc3)C[C@@]21C`: the molecule was classed as inactive in assay [1], in assay [2], in assay [3], in assay [4], in assay [5] and in assay [8]. Moreover, in assay [9], the molecule was called inactive. The AC50 in assay [2] is 1.66 µM (active); in assay [4], 32.9 µM (active); in assay [5], 4.16 µM (active); in assay [6], 16.3 µM (active) and 5.2 µM (active); in assay [7], 4.22 µM (active) and 6.02 µM (active); in assay [9], 9.84 µM (active).

`CCc1nn(C2CCCCC2)c2cc(C3(C#N)CCC(C(=O)O)CC3)ccc12` (stereo unspecified): the molecule was classed as inactive in assay [1].

Regarding `CN1CCC[C@H]1c1cccnc1`, the AC50 in [2] is 0.0479 µM (active). Besides, the molecule was called inactive in assay [3], in assay [4], in assay [5], in assay [6], in [7] and in [8]. The molecule was called inactive in assay [9].

In the case of `COCC(C)OCC(C)O` (stereo unspecified), the molecule was called inactive in assay [1].

As for `CCOC(=O)CC(O)(CC(=O)OCC)C(=O)OCC`, in [1], the call was inactive.

On to `OCCC(F)(F)C(F)(F)C(F)(F)C(F)(F)C(F)(F)C(F)(F)F`, for which the molecule was called inactive in [1].

Regarding `CC(C)CCCCCCOC(=O)CCCCC(=O)OCCCCCCC(C)C`, the molecule was called inactive in [1], in assay [2], in assay [3], in [4], in assay [5] and in [6]. Moreover, the result in assay [7], in assay [8] and in assay [9] was inactive.

Consider `Cc1cc(C)c(O)c(C)c1`, for which the result in [1] was inactive.

For the molecule `CCCCCCCCCCCCCCCS(=O)(=O)Oc1ccccc1`, the call in assay [2], in assay [3], in assay [4], in [5], in assay [6] and in assay [7] was inactive. The result in [8] and in assay [9] was inactive.

`ClC1=C(Cl)C(Cl)(Cl)C(Cl)=C1Cl`: the result in assay [1] was inactive.

`CC(C)(C)c1cccc(C(C)(C)C)c1O`: in assay [1], the result was inactive.

`CC[C@H](c1ccc(O)cc1)[C@@H](CC)c1ccc(O)cc1`: the outcome in assay [2], in [3], in [4], in assay [5], in assay [6] and in assay [7] was inactive. The call in assay [8] and in assay [9] was inactive.

Regarding `CCCCC(CC)COC(=O)CCCCC(=O)OCC(CC)CCCC` (stereo unspecified), the call in assay [1] was inactive.

Regarding `CC(C)(C)c1cc(C(C)(C)C)c(O)c(C(C)(C)C)c1`, the molecule was classed as inactive in assay [2], in [3], in assay [4], in assay [5], in [6] and in assay [7]. In addition, the call in assay [8] and in [9] was inactive.

With `CN1CCN(c2ccccc2/C=C2\SCCN(c3ccc(Cl)c(Cl)c3)C2=O)CC1`, the AC50 in assay [1] is 77.1 µM (active); in assay [3], 32 µM (active); in [6], 0.128 µM (active); in assay [8], 0.207 µM (active). Further, the molecule was classed as inactive in [2], in assay [4], in [5], in assay [7] and in assay [9].

Take `O=C(/C=C/c1ccc(O)cc1)CC(=O)/C=C/c1ccc(O)cc1`: in assay [1], the result was inactive.

In the case of `CCCCCCCCCCCCc1ccccc1S(=O)(=O)O`, the outcome in assay [2], in [3], in assay [4], in [5], in assay [6] and in assay [7] was inactive. For the same molecule, the outcome in assay [8] and in assay [9] was inactive.

For `CCCCCCCCOC(=O)CCCCCCCCC(=O)OCCCCCCCC`, the result in assay [1] was inactive.

As to `CC(=O)NC1(c2cccc(F)c2)CCN(CC[C@@]2(c3ccc(Cl)c(Cl)c3)CN(c3ccccc3)C(=O)CO2)CC1`, the call in assay [1], in assay [4], in assay [5], in assay [8] and in [9] was inactive. In addition, the AC50 in assay [2] was 1.24 µM (active); in [3], 1.04 µM (active); in assay [6] it was 8.94 µM (active); in assay [7] it was 20 µM (active).

On to `CC[C@H](C)[C@@H](C(=O)O)n1sc2ccccc2c1=O`, for which, in assay [1], the molecule was classed as inactive.

With `Cc1cc(CCN2CCN(c3nsc4ccccc34)CC2)cc2c1NC(=O)CC2(C)C`, the AC50 in assay [1] was 92.2 µM (active); in assay [3], 8.81 µM (active); in [4] it was 20 µM (active); in assay [5] it was 5.98 µM (active); in assay [6] it was 32.1 µM (active); in assay [9], 7.3 µM (active). The call in assay [2], in [7] and in assay [8] was inactive.

With `COC(=O)CCCCC(=O)OC`, the molecule was classed as inactive in [1].

For `OCCC(F)(F)C(F)(F)C(F)(F)C(F)(F)C(F)(F)C(F)(F)C(F)(F)C(F)(F)F`, the molecule was called inactive in assay [2], in assay [3], in [4], in [5], in assay [6] and in assay [7]. Moreover, the outcome in [8] and in [9] was inactive.

Turning to `CCCCCCCCCCCCN1CCCC1=O`, the outcome in [1], in assay [2], in assay [3], in assay [4], in assay [5] and in assay [6] was inactive. The molecule was classed as inactive in [7], in assay [8] and in assay [9].

As to `CN(C)C=O`, the result in [2], in [3], in assay [4], in [5], in assay [6] and in assay [7] was inactive. The call in assay [8] and in [9] was inactive.
